Reference: publication PMC4336329 (PLoS ONE, 2015)
Among all 310,000 compounds or so, about 14,000 (4.5%) showed an effect of 50% or more. Effects have a minus sign here. The sample as a whole holds a higher share of strong results than the screen did.

Biological target: human ether-à-go-go-related gene (hERG) potassium channel (human, UniProt Q12809)
Assay: primary screen, population patch clamp on CHO cells stably expressing hERG; higher = less effect of the substance
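Note: peak tail current of the secondary pulse compared with the same well before compound.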

Chain of human ether-à-go-go-related gene (hERG) potassium channel (Q12809 whole entry, looked up): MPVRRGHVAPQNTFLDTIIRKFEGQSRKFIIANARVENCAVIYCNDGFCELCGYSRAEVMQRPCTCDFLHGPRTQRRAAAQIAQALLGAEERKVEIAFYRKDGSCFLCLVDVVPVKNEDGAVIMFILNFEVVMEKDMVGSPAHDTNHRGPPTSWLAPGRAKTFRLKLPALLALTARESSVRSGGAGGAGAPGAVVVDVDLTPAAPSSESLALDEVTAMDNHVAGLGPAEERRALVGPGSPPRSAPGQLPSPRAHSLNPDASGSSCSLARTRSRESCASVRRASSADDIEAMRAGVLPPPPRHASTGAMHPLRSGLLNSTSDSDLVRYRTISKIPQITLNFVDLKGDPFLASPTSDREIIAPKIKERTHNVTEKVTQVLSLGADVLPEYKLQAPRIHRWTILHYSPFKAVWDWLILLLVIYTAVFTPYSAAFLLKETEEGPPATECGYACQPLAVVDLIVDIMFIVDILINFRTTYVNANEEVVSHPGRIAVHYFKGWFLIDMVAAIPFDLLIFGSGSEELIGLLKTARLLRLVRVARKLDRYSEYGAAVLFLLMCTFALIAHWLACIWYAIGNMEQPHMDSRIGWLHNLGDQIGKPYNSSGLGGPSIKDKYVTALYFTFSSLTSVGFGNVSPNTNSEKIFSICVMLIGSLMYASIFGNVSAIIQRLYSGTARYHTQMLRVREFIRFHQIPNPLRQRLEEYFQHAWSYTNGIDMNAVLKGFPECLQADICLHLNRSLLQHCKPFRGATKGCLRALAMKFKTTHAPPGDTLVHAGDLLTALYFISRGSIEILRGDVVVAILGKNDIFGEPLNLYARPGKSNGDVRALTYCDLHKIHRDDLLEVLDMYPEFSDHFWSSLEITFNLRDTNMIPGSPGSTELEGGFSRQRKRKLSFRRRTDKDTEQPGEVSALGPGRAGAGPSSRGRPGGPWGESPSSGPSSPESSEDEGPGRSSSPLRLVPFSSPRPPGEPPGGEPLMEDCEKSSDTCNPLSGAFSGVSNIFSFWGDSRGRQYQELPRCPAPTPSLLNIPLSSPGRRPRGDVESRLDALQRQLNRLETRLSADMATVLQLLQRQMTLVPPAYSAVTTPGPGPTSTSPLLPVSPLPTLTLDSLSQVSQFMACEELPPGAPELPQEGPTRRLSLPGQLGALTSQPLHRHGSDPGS

Compound	hERG current change (%, negative = inhibition) at 10uM
COc1ccc(N(CC(=O)NC2CCCC2)C(=O)c2ccc(C)s2)cc1OC	15.8%
Cc1cc(N2CCN(C)CC2)nc2ccc(NC(=O)CCC3CCCC3)cc12	-74.6%
Cn1c(=O)c2c(nc(CN3CCN(C(=O)c4ccco4)CC3)n2Cc2ccc(Cl)cc2)n(C)c1=O	-64.8%
CCCCCCNCc1cccc(Br)c1.Cl	-11.3%
Cc1ccc(S(=O)(=O)N(CCCO)Cc2cc3c(C)ccc(C)c3[nH]c2=O)cc1	-45.9%
CS(=O)(=O)Oc1ccc(/C=C2\C(=N)N3N=C(CC(=O)N4CCOCC4)SC3=NC2=O)cc1Cl	-2.27%
Cl.O=C1C2CCCN2C(=O)N1CCCN1CCN(c2cccc(Br)c2)CC1 (stereo not drawn)	-9.07%
CSCCC(NS(=O)(=O)c1ccccc1)C(=O)OC(C)C(=O)Nc1ccc(Cl)cn1 (stereo not drawn)	-58.8%
COc1cccc(N2CCN(C3C4CC5CC(C4)CC3C5)CC2)c1 (stereo not drawn)	2.54%
COc1ccc2nc(NC(=O)C(NS(=O)(=O)c3cccc4nsnc34)C(C)C)sc2c1 (stereo not drawn)	10.4%
CCCC(=O)Nc1ccc(-c2cn3cccnc3n2)cc1	3.08%
COc1ccccc1/C=N/NC(=O)c1ccc2c(c1)OCO2	7.71%
O=C(CN1CCN(Cc2ccccc2)CC1)NCc1ccc(Cl)cc1	-61.1%
COc1ccc(O)c(C=Nc2cc(NC(C)=O)c(Cl)cc2Cl)c1	2.95%
COc1ccc2cc3cc(C(=O)N4CCN(c5ccccc5)CC4)oc3nc2c1	13.2%
Cc1ccc(NC(=O)c2ccc(OC(=O)c3cc4ccccc4o3)cc2)cc1	8.66%
CN1CCN(c2ccc(NC(=O)c3cc4ccccc4o3)cc2)CC1	-72.3%
CCOC(=O)N1CCN(C(=O)c2ccccc2N(Cc2ccccc2)S(=O)(=O)c2ccc(OC)cc2)CC1	-26.3%
CCN(CC)C(=O)C1CCN(Cc2cn(C)nc2-c2ccc(Oc3ccccc3)cc2)CC1	-46.9%
O=C(/C=C/c1ccc(Cl)cc1)N(Cc1cccs1)C1CCS(=O)(=O)C1 (stereo not drawn)	-72.8%
Cc1cc(S(=O)(=O)N2CCCC(C)C2)ccc1-n1cnnn1 (stereo not drawn)	5.72%
COc1ccc(C(=O)N2CCN(CCNC(=O)C(=O)Nc3ccc(F)cc3)CC2)cc1	-69.6%
CC1(C)CC2(CC(c3ccccc3)Oc3cc(O)ccc32)NC(=S)N1 (stereo not drawn)	-1.82%

Compound	hERG current change (%, negative = inhibition) at 10uM
O=C(NCC(=O)N1CCN(Cc2ccccc2)CC1)c1ccc(Cl)cc1	-27.9%
COc1cc(NC(=O)C(c2ccccc2)c2ccccc2)c(C(=O)O)cc1OC	16.7%
O=C(COc1cccc2c1CCN(Cc1ccccc1)C2=O)N1CCCCC1	-15%
CC(NC(=O)CCCn1cc([N+](=O)[O-])cn1)c1ccccc1 (stereo not drawn)	-3.6%
COc1ccc(CN2C3CCCC2CC(NC(=O)Nc2ccccc2)C3)cc1 (stereo not drawn)	-74.1%
Cc1cc(OCc2cc(C(=O)N3CCC(Oc4cccnc4)CC3)no2)cc(C)c1Cl	9.06%
O=C(Nc1cccc(O)c1)C1CC(c2c(F)cccc2Cl)=NO1 (stereo not drawn)	-15.6%
COc1cccc(NC(=O)CCc2nnc3ccc(N4CCN(c5cccc(OC)c5)CC4)nn23)c1	13.6%
COc1cc(NC(=O)C2=C(C)OCCS2)c(Cl)cc1C(=O)NCCN(C)C	-3.65%
Cc1cc2c(C)nc(Cc3ccccc3)nc2o1	14.7%
Cc1ccccc1N1C(=O)CSC1=C(C#N)C#N	18.3%
CN1CCN(CCCCOc2cccc3ccccc23)CC1.Cl	-27.4%
COc1cccc(-c2nnc(SCC(N)=O)n2-c2ccc(Cl)cc2)c1	-9.7%
Cc1cc(C)c(C(=O)N2CCCC(CNC(=O)C3(c4ccc(Cl)cc4)CC3)C2)c(=O)[nH]1 (stereo not drawn)	6.58%
Cn1cc(Cl)nc1C(O)c1ccccc1 (stereo not drawn)	7.21%
Cc1c(C)n(-c2ccccc2)c2ncnc(NCCCN(C)C)c12	0.841%
Oc1ccccc1N1CCN(c2ncccn2)CC1	10.4%
O=c1cc(-c2ccccc2)cc(-c2ccccc2)n1CCCO	-31.9%
Cc1ccccc1NN1C(=O)C=CC1=O	-8.26%
COC(=O)Cn1c(C)c(C(C)=O)c(C(C)=O)c1C	14.1%
CC(C)OC(=O)C(C#N)c1nc2ccccc2nc1N1CCN(Cc2ccccc2)CC1 (stereo not drawn)	-18.6%
Cn1c2ccccc2c(=O)c2ccc(C#CC3(O)CCCCC3)cc21	1.63%
COc1ccc(CNC(=O)C/C(C)=N/NC(=O)Cc2ccc(OC)cc2)cc1	3.39%

Compound	hERG current change (%, negative = inhibition) at 10uM
CC(C)C(NS(=O)(=O)c1cccs1)C(=O)NCc1ccc2c(c1)OCO2 (stereo not drawn)	-12%
Br.O=C(CN1C2=NCCN2c2ccccc21)C12CC3CC(CC(C3)C1)C2	-72.7%
CN(Cc1cccs1)c1ncnc2sccc12	-28.8%
CCCC1=Nc2cc(C(=O)NCc3ccco3)ccc2Sc2ccccc21	1.84%
c1ccc(-c2cccc(-c3ccccc3)n2)cc1	18.4%
COc1ccc(CN2C3CCCC2CC(NC(=O)Nc2ccccc2C)C3)cc1 (stereo not drawn)	-59%
O=C(CSc1nnc(-c2ccccc2)o1)NC1CCCCC1	-16.6%
Cc1ccc(S(=O)(=O)N2CCOC2CNC(=O)C(=O)NCCN2CCOCC2)cc1 (stereo not drawn)	10.6%
Cc1nc2cc(-c3cccc(F)c3)nn2c(C)c1CCC(=O)N1CCN(c2ccccn2)CC1	-13.1%
O=C(N/C(=C\c1ccco1)C(=O)N1CCOCC1)c1ccc([N+](=O)[O-])cc1	-70.8%
CN(C)C(CNC(=O)c1ccccc1OCc1ccc(Cl)cc1)c1ccco1 (stereo not drawn)	-60.3%
O=C(Nc1ccc(F)cc1)C1CCN(S(=O)(=O)c2cccs2)CC1	-24.4%
CCCCCCn1c(SCCOC)nc2c1c(=O)[nH]c(=O)n2C	-59.8%
COc1cc(C(C)=O)ccc1OC(=O)C(C)N1C(=O)c2ccccc2C1=O (stereo not drawn)	-13%
CCOc1ccc(NC(=O)c2nc(SCC)ncc2Cl)cc1	15%
O=c1c(Cc2ccc(Cl)cc2)c(O)ccn1Cc1cccs1	4.04%
CCN(CC)S(=O)(=O)c1ccc(S(=O)(=O)N2CCN(CCC#N)CC2)cc1	8.45%
COc1ccc(-c2cnnn2-c2ccc([N+](=O)[O-])cc2)cc1	-64.6%
COc1ccc(C(=O)Nc2ccnn2C2CCN(Cc3cnn(C)c3)CC2)cc1	6.81%
NNC(=O)c1ccc(COc2ccc3c(c2)CCC3)o1	0.852%
CC1CN(CCCCOc2ccc(F)cc2)CC(C)O1.O=C(O)C(=O)O (stereo not drawn)	-42.7%
O=C1CCC(C(=O)N(Cc2ccco2)C2(C(=O)NC3CCCC3)CCCCC2)N1 (stereo not drawn)	13.4%
Cc1ccc(S(=O)(=O)N2CCOC23CCN(C(=O)c2cc(Cl)ccc2Cl)CC3)cc1	-47.6%

Compound	hERG current change (%, negative = inhibition) at 10uM
Cc1cc(NS(=O)(=O)c2cccs2)no1	-3.03%
Cc1ccc(SCCNC(=S)Nc2cc(C)ccc2C)cc1	4.34%
CCOC(=O)CC(NS(=O)(=O)c1ccc2[nH]cc(C(=O)O)c(=O)c2c1)c1ccc(OCC)c(OC)c1 (stereo not drawn)	-1.02%
NC(=S)Cc1ccc(Cl)cc1Cl	18.8%
CC(=O)c1cccc(N(CC(=O)Nc2cc(C)cc(C)c2)S(C)(=O)=O)c1	13.3%
O=C(NCc1ccccn1)c1c(Cl)cccc1Cl	2.78%
O=c1c2cc([N+](=O)[O-])ccc2nc2n1CCCC2	4.82%
Cl.Clc1ccc(CN2C3=NCCN3c3ccccc32)cc1Cl	-75.9%
Cc1ccc(C(=O)OCC(=O)Nc2cccc(S(=O)(=O)N3CCCCC3)c2)o1	6.02%
C[C@H]1C(=O)N(C)CCN1Cc1cn(C)nc1-c1ccc(Oc2ccccc2)cc1	-4.92%
CSc1ccc(/C=C(\NC(=O)c2ccc(C)cc2)C(=O)NN)cc1	-10.9%
O=[N+]([O-])c1cc(/C=N/O)ccc1Sc1ccccc1	13.7%
Cc1csc(SCC(=O)Nc2cccc(S(=O)(=O)N3CCOCC3)c2)n1	-6.13%
CN(CCOc1ccccc1)C(=O)C1CCC(=O)N(CCc2ccc(Cl)cc2)C1 (stereo not drawn)	-84.9%
COc1ccc(NC(=S)N2CCCN(Cc3cc(C)ccc3C)C2)cc1	-12.7%
Cc1ccsc1C(=O)C1CCCN(Cc2cnc(N3CCCC3)s2)C1 (stereo not drawn)	-15.3%
FC(F)(F)c1cnc(N2CCC(=NOCc3ccc(Cl)cc3)CC2)c(Cl)c1	29.6%
Cc1ccn(CC(=O)NC2CCCN(Cc3ccc(CC(C)C)cc3)C2)n1 (stereo not drawn)	-55.2%
COc1ccc(-c2nnnn2C(C)C)cc1	-0.893%
Cc1ccc(C(=O)Nc2cccc(C(F)(F)F)c2)cc1NC(=O)c1ccno1	-67%
C=CCNC(=O)CN1CCC(n2nnc3cc(C(F)(F)F)ccc32)CC1	-50.7%
